Sampled rows, rich in hits. Any-hit rate of the full collection: about 4.1%.
BoNT-F LC inh: BoNT/F light chain protease inhibitors, primary screen, biochemical, flow cytometry, MLPCN library; Multiplex microsphere protease cleavage assay; Botulinum neurotoxin type F light chain protease (Clostridium botulinum); AID 588497, 2011; inhibition, % at 10 µM; hit rate 0.22% among 360,000; in the data active = inhibition above about 35%, passing the limit was not always enough; inconclusive = no clear call, values can overlap the other calls; also: plate controls were buffer without enzyme for full effect and enzyme alone for no effect
DUSP3 inh: VHR1 phosphatase inhibitors, primary screen, biochemical, absorbance, uHTS; recombinant VHR phosphatase, pNPP absorbance; inhibition, % at 13.3 µM; hit rate 0.52% among 290,000; AID 1654, 2009; in the data active = inhibition above about 50%
BoNT A protease: BoNT/A light chain protease inhibitors, primary screen, biochemical, flow cytometry, MLPCN library; inhibition, % at 10 µM; multiplex microsphere protease substrate cleavage; hit rate 0.17% among 360,000; AID 588499, 2011; Botulinum neurotoxin type A light chain protease (Clostridium botulinum A str. ATCC 3502); also: plate controls were buffer without enzyme for full effect and enzyme alone for no effect
Anthrax LF inh2: Bacillus anthracis LF protease inhibitors, primary screen, biochemical, multiplex microsphere, MLPCN library; multiplex microsphere protease cleavage assay; inhibition, % at 10 µM; hit rate 0.12% among 360,000; AID 588501, 2011; also: plate controls were buffer without enzyme for full effect and enzyme alone for no effect
Target sequence (P15917 whole entry, looked up): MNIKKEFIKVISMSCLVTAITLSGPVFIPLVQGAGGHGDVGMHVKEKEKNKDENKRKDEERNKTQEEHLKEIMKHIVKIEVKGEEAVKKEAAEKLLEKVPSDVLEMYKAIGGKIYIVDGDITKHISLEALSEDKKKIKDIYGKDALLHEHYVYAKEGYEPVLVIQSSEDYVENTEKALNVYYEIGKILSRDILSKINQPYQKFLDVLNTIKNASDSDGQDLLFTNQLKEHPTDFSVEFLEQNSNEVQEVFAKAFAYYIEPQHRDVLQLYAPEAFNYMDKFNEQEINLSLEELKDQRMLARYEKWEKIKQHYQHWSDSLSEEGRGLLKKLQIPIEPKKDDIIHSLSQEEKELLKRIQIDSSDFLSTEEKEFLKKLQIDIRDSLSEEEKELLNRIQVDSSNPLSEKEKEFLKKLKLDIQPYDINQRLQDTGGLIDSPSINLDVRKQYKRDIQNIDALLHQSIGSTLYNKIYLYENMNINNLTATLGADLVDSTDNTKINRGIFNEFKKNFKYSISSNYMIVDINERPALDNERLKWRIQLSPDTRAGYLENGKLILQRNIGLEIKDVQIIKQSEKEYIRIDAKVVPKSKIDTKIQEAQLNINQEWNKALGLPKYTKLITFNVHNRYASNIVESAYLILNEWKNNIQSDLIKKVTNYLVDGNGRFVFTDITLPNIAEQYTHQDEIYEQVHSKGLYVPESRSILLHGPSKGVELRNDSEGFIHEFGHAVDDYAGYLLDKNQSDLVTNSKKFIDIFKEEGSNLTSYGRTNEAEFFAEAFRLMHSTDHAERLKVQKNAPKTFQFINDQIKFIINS
MazF activator: activators of E. coli MazEF toxin-antitoxin RNase, primary screen, biochemical, fluorescence, uHTS | FAM/BHQ RNA-DNA oligo cleavage fluorescence, 5 h | activation, % at 20 µM | hit rate 0.32% among 350,000 | AID 504720, 2011; in the data active = activation above about 50%
Autofluor counter: counter-screen for toxin protease inhibitors: compound fluorescence; compound autofluorescence counterscreen, microsphere flow cytometry; hits give high values; hit rate 3.1% among 360,000; fluorescence intensity (no concentration beside the values); in the data active = fluorescence intensity above about 16000; inconclusive = no clear call, values can overlap the other calls
Active calls of the source: *; ? = inconclusive; nt = no result given. Rule as the data show it, unless noted: active = inhibition above about 30%; inconclusive = no clear call, values can overlap the other calls; inactive = below that.

SMILES	BoNT-F LC inh	DUSP3 inh	BoNT A protease	Anthrax LF inh2	MazF activator	Autofluor counter
O=C(CNC1CCCCCC1)Nc1ccccc1N1CCCCC1	21	23	-1	-3	0	3522
CC1(C)CC(CC(=O)O)(c2ccc(F)cc2)CCO1 (stereo not drawn)	-6	27	0	-1	4	6163
CC(C)NC(=S)N(C)C1(c2ccccc2Cl)CCCCC1=O (stereo not drawn)	-6	2	0	-2	5	2733
Cc1ccc(C(=O)NNC(=O)Cc2nc3nc(C)cc(C)n3n2)cc1	-6	7	0	-1	2	4281
Cc1ccc(NC(=O)Cc2noc3ccccc23)cc1	8	0	1	3	-2	5464
OC[C@@H]1CN(Cc2ccc(-c3ccccc3)cc2)C[C@H](n2cnc3c(NCc4ccc(F)cc4)ncnc32)O1	-5	nt	0	4	nt	3901
Cc1cc(S(=O)(=O)N2CCOCC2)ccc1OCC(=O)Nc1ccc(F)c(Cl)c1	-5	-4	0	1	-14	5398
COc1cccc(CN2CCN(Cc3cc(OC)c(OC)cc3[N+](=O)[O-])CC2)c1	14	27	?	-13	-2	16274*
CC(C)Cc1ccc(C(C)C(=O)N2CCOCC2)cc1 (stereo not drawn)	3	-4	?	0	-7	22712*
Nc1ccc(C2(c3ccc(N)cc3)C(=O)Nc3ccccc32)cc1	-17	53*	-2	0	-1	9633
O=C(OCc1cn([C@H]2C[C@H](c3ccc(Cl)cc3)N(C(=O)c3cccs3)C[C@@H]2O)nn1)c1ccccc1	-8	nt	-1	-4	6	3556
O=C(NCc1cccnc1)c1cc(C2CCCCN2C(=O)c2cccs2)on1 (stereo not drawn)	-7	nt	-1	-1	nt	3921
Cc1ccccc1NC(=O)c1cccc(S(C)(=O)=O)c1	3	34	-1	-2	9	4707
COc1cccc(CN2CC(C(=O)N3CCOCC3)CCC2=O)c1 (stereo not drawn)	4	53*	1	-1	9	5374
Cc1cc(C)cc(C(=O)O/N=C(\N)c2ccc(Br)cc2)c1	6	10	5	-12	14	20148*
COc1ccc(C(=O)Nc2ccc3c(c2)nc(CCNC(C)=O)n3C)cc1	-2	16	0	0	-7	20535*
CC(=O)N1CCN(c2cc(N3CCc4ccccc4C3)c(F)cc2[N+](=O)[O-])CC1	-8	28	-5	-4	7	17226*
COc1ccc(NC(=O)c2oc3ccccc3c2NC(=O)C(C)(C)C)cc1	-4	17	0	-4	-6	8054
O=c1[nH]c(=O)n(Cc2ccco2)c(O)c1C=NCc1ccc2c(c1)OCO2	4	3	3	-1	-8	22050*
O=C(Oc1coc(CSc2nnc(NC(=O)C3CC3)s2)cc1=O)c1ccccc1	0	-8	63*	1	1	2569
COc1cccc(-c2nnc3sc(-c4ccc(C)cc4)nn23)c1	nt	27	nt	nt	nt	nt
COc1ccc(-c2cc(-c3ccccc3)nc(-c3ccc4c(c3)NC(=O)CO4)c2)cc1	2	9	?	0	-31	19614*
O=C(O)C1CCCCC1C(=O)Nc1cccc2ccccc12 (stereo not drawn)	6	5	6	-6	-2	20285*
CSc1nnc(N2C(=O)C(O)=C(C(=O)c3ccc(C)o3)C2c2ccc(C)cc2)s1 (stereo not drawn)	5	10	2	-1	254*	6400
CCOC(=O)c1nn(-c2ccc(C)c(C)c2)cc1O	-1	10	-1	1	7	23047*
SMILES	BoNT-F LC inh	DUSP3 inh	BoNT A protease	Anthrax LF inh2	MazF activator	Autofluor counter
Cc1ccc2nc(C3CCN(CC(=O)Nc4ccc5c(c4)OCCO5)CC3)[nH]c2c1	-4	4	0	-1	5	23511*
Cc1ccc(C(=O)NC(C)c2nc3ccccc3n2CC(=O)Nc2c(C)cc(C)cc2C)cc1 (stereo not drawn)	nt	34	nt	nt	nt	nt
CC(C)NC(=O)c1cc2c(=O)n3ccccc3nc2s1	-8	20	-1	-4	-4	3669
O=C(Nn1cnnc1)c1cc2cc(Br)ccc2oc1=O	-3	-6	-1	-3	-3	23909*
COc1ccc2cc3c(N)c(C(=O)NCc4ccco4)sc3nc2c1	-10	-9	5	2	67*	4228
CCn1c(SCC(=O)Nc2ccc3c(c2)OCCO3)nnc1C1CC1	8	10	2	-1	9	5022
CCc1noc(C)c1C(=O)Nc1nc(-c2ccccc2)c(C(C)=O)s1	-9	nt	0	3	4	4118
O=C(Nc1ccc2c(c1)nc1n2CCSC1)c1ccccc1	0	-2	0	5	-4	21018*
CSc1ncccc1C(=O)NCC1CCCCC1	-3	51*	-1	0	7	4274
Cc1ccc(CN(CC(=O)NCCc2ccccc2)C(=O)CCCC(=O)Nc2cc(C)on2)cc1	0	-1	0	0	4	17240*
CC(c1cccs1)N(Cc1ccco1)C(=O)Nc1ccc(Cl)c(Cl)c1 (stereo not drawn)	-6	4	-3	-5	2	17014*
Cc1ccc(Nc2nc(N)nc(CN3CCN(c4ccccc4F)CC3)n2)cc1	-4	11	-1	-5	-3	3836
O=C(Cc1ccccc1)N/N=C/c1ccc(-c2ccc([N+](=O)[O-])cc2)o1	-1	13	3	1	348*	2078
Nc1nc(Br)c2c(F)cccc2c1-c1ccccc1	-5	23	-4	1	32	21859*
CCCn1nnnc1NCc1ccc(OC)cc1OC	6	9	0	-7	-1	3552
CCCC(C(=O)NC(C)(C)C)N(CCN1CCOCC1)C(=O)CNS(=O)(=O)c1ccccc1 (stereo not drawn)	1	12	-1	-7	-3	3511
CCOC(=O)C1(CCOc2ccccc2)CCN(Cc2ccc(F)c(OC)c2)CC1	40*	-4	0	-18	-4	4428
COc1nc(C#N)nc(N(C)C)n1	-1	24	0	-2	8	20512*
CCC(=NCCCn1ccnc1)c1c(O)n(-c2ccccc2)c(=O)[nH]c1=O	?	33	?	-25	-3	4102
COc1ccc(OC)c(NC(=O)C2CCN(c3cc(-c4ccccc4)nc4ncnn34)CC2)c1	1	36	3	3	3	22638*
O=S(=O)(c1ccc(F)c(F)c1)N1CCCCCCC1	0	nt	0	2	4	3921
Cc1ccc(CN2C(=O)C(F)(F)Oc3ccccc32)cc1	-2	nt	-1	0	nt	3044
CCCCN1C(=O)CN(CCc2ccccc2)C(=O)C1c1ccc(OC)cc1 (stereo not drawn)	2	11	-1	-1	2	11074
COc1ccccc1-c1cccc(-c2nc(C(=O)Nc3nccs3)cc3c2[C@H](CCO)N(C(C)=O)C3)c1	-9	nt	0	-2	nt	6680
COc1ccc(-n2ncc(C(C)NS(=O)(=O)c3cc(C)sc3C)c2C)cc1 (stereo not drawn)	-3	nt	0	-1	0	3535

Screens from PubChem.
